In PubChem BioAssay (NCATS):
Records with an inconclusive call do not appear. Where a call stands in place of a potency, no number is given. Active and inactive are the calls of the source. The call rests on the fitted dose curve; in most records, active means well fitted inhibition curve with a large enough effect; inconclusive means small, poorly fitted or top-dose-only effect; inactive means flat fitted curve, though single readings scatter.

Legend:
Assay in all cases: qHTS profiling for inhibitors of Plasmodium falciparum proliferation (AID 504749); further: nearly all actives have a fitted effect of over 60% in size
Conditions in all cases: P. falciparum in erythrocytes, SYBR Green DNA, 72 h; series mostly up to 28.7 µM
ATS189 = tested on: ATS189
How it was run: (§1)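 Fluorescence of SYBR Green-bound parasite DNA, read at 485/535 nm, served as the growth measure. Infected erythrocytes were cultured with compound 72 h; artemisinin (0.29 uM) and DMSO wells defined the normalization range.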

ATS95 = tested on: ATS95
How it was run: as §1

C2A = tested on: C2A
How it was run: as §1

CP185 = tested on: CP185
How it was run: as §1

CP191 = tested on: CP191
How it was run: as §1

CP192 = tested on: CP192
How it was run: as §1

CP194 = tested on: CP194
How it was run: as §1

CP201 = tested on: CP201
How it was run: as §1

CP203 = tested on: CP203
How it was run: as §1

CP211 = tested on: CP211
How it was run: as §1

CP215 = tested on: CP215
How it was run: as §1

CP217 = tested on: CP217
How it was run: as §1

CP237 = tested on: CP237
How it was run: as §1

CP238 = tested on: CP238
How it was run: as §1

CP247 = tested on: CP247
How it was run: as §1

CP250 = tested on: CP250
How it was run: as §1

CP252 = tested on: CP252
How it was run: as §1

CP256 = tested on: CP256
How it was run: as §1

CP260 = tested on: CP260
How it was run: as §1

CP262 = tested on: CP262
How it was run: as §1
Potency means the concentration at half of the fitted maximal effect.

| Structure (SMILES) | Potency (ATS189) | Potency (ATS95) | Potency (C2A) | Potency (CP185) | Potency (CP191) | Potency (CP192) | Potency (CP194) | Potency (CP201) | Potency (CP203) | Potency (CP211) | Potency (CP215) | Potency (CP217) | Potency (CP237) | Potency (CP238) | Potency (CP247) | Potency (CP250) | Potency (CP252) | Potency (CP256) | Potency (CP260) | Potency (CP262) |
| --- | --- | --- | --- | --- | --- | --- | --- | --- | --- | --- | --- | --- | --- | --- | --- | --- | --- | --- | --- | --- |
| O=c1ccc2ccccc2o1 | inactive | inactive | inactive | inactive | inactive | inactive | inactive | inactive | inactive | inactive | inactive | inactive | inactive | inactive | inactive | inactive | inactive | inactive | inactive | inactive |
| CC(=O)Oc1ccc(C(c2ccc(OC(C)=O)cc2)c2ccccn2)cc1 | inactive | inactive | inactive | inactive | inactive | inactive | inactive | inactive | inactive | inactive | inactive | inactive | inactive | inactive | inactive | inactive | inactive | inactive | inactive | inactive |
| CC(=O)Nc1c(I)cc(I)c(C(=O)O)c1I | inactive | inactive | inactive | inactive | inactive | inactive | inactive | inactive | inactive | inactive | inactive | inactive | inactive | inactive | inactive | inactive | inactive | inactive | inactive | inactive |
| CN1C(CCl)Nc2cc(Cl)c(S(N)(=O)=O)cc2S1(=O)=O (stereo unspecified) | inactive | inactive | inactive | inactive | inactive | inactive | inactive | inactive | inactive | inactive | inactive | inactive | inactive | inactive | inactive | inactive | inactive | inactive | inactive | inactive |
| CCOC(=O)OC(C)OC1=C(C(=O)Nc2ccccn2)N(C)S(=O)(=O)c2ccccc21 (stereo unspecified) | inactive | inactive | inactive | inactive | inactive | inactive | inactive | inactive | inactive | inactive | inactive | inactive | inactive | inactive | inactive | inactive | inactive | inactive | inactive | inactive |
| Nc1cc(Cl)c(NC2=NCCN2)c(Cl)c1 | inactive | inactive | inactive | inactive | inactive | inactive | inactive | inactive | inactive | inactive | inactive | inactive | inactive | inactive | inactive | inactive | inactive | inactive | inactive | inactive |
| CCCCCCC[N+](CC)(CC)CCCCc1ccc(Cl)cc1 | 2.82 µM (active) | 2.24 µM (active) | 1.58 µM (active) | 2 µM (active) | 2 µM (active) | 2.03 µM (active) | 2.28 µM (active) | 2.56 µM (active) | 1.81 µM (active) | 1.44 µM (active) | 2.03 µM (active) | 2.82 µM (active) | 2.82 µM (active) | 2.51 µM (active) | 2.51 µM (active) | 3.16 µM (active) | 2.51 µM (active) | 2.24 µM (active) | 2.24 µM (active) |  |
| COc1ccc(C2C(=O)c3ccccc3C2=O)cc1 | inactive | inactive | inactive | inactive | inactive | inactive | inactive | inactive | inactive | inactive | inactive | inactive | inactive | inactive | inactive | inactive | inactive | inactive | inactive | inactive |
| CCCCCCc1ccc(O)cc1O | inactive | inactive | inactive | inactive | inactive | inactive | inactive | inactive | inactive | inactive | inactive | inactive | inactive | inactive | inactive | inactive | inactive | inactive | inactive | inactive |
| CCCCOc1ccc(OCCCN2CCOCC2)cc1 | inactive | inactive | inactive | inactive | inactive | inactive | inactive | inactive | inactive | inactive | inactive | inactive | inactive | inactive | inactive | inactive | inactive | inactive | inactive | inactive |
| Oc1c(Cl)cc(Cl)cc1Sc1cc(Cl)cc(Cl)c1O | inactive | inactive | inactive | inactive | inactive | inactive | inactive | inactive | inactive | inactive | inactive | inactive | inactive | inactive | inactive | inactive | inactive | inactive | inactive | inactive |
| COCc1c(C(C)C)nc(C(C)C)c(/C=C/[C@@H](O)C[C@@H](O)CC(=O)O)c1-c1ccc(F)cc1 | inactive | inactive | inactive | inactive | inactive | inactive | inactive | inactive | inactive | inactive |  | inactive | inactive | inactive |  | inactive | inactive | inactive | inactive | inactive |
| CCOC(=O)n1ccn(C)c1=S | inactive | inactive | inactive | inactive | inactive | inactive | inactive | inactive | inactive | inactive | inactive | inactive | inactive | inactive | inactive | inactive | inactive | inactive | inactive | inactive |
| CCN1CCC[C@H]1CNC(=O)c1c(OC)ccc(Br)c1OC | inactive | inactive | inactive | inactive | inactive | inactive | inactive | inactive | inactive | inactive | inactive | inactive |  | inactive |  | inactive | inactive | inactive | inactive | inactive |
| C1CCc2nnnn2CC1 | inactive | inactive | inactive | inactive | inactive | inactive | inactive | inactive | inactive | inactive | inactive | inactive | inactive | inactive | inactive | inactive | inactive | inactive | inactive | inactive |
| COc1ccc(/C=C/C(=O)c2ccc(OC)cc2OC)cc1 | 5.62 µM (active) | 11.2 µM (active) | 11.2 µM (active) | 8.91 µM (active) | 3.16 µM (active) | 13.5 µM (active) | 12 µM (active) | 8.49 µM (active) | 13.5 µM (active) | 6.75 µM (active) | 6.75 µM (active) | 5.01 µM (active) | 11.2 µM (active) | 11.2 µM (active) | 4.47 µM (active) | 5.62 µM (active) | 5.01 µM (active) | 2.24 µM (active) | 8.91 µM (active) | 5.36 µM (active) |
| COC1=CC(=O)C[C@@H](C)[C@]12Oc1c(Cl)c(OC)cc(OC)c1C2=O | inactive | inactive | inactive | inactive | inactive | inactive | inactive | inactive | inactive | inactive | inactive | inactive | inactive | inactive | inactive | inactive | inactive | inactive | inactive | inactive |
| C[C@H]1C[C@H]2[C@@H]3CCC4=CC(=O)C=C[C@]4(C)[C@@]3(Cl)[C@@H](O)C[C@]2(C)[C@@]1(O)C(=O)CO | inactive | inactive | inactive | inactive | inactive | inactive | inactive | inactive |  | inactive | inactive | inactive | inactive | inactive | inactive | inactive | inactive | inactive | inactive | inactive |
| CCCCN1CCCC1C(=O)Nc1c(C)cc(C)cc1C (stereo unspecified) | inactive | inactive | inactive | inactive | inactive | inactive | inactive | inactive | inactive | inactive | inactive | inactive |  | inactive | inactive | inactive | inactive | inactive | inactive | inactive |
| CC(C)COC(=O)OCN1C(=O)CN(CCN2CC(=O)N(COC(=O)OCC(C)C)C(=O)C2)CC1=O | inactive | inactive | inactive | inactive | inactive | inactive | inactive | inactive |  | inactive | inactive | inactive | inactive | inactive | inactive | inactive | inactive | inactive | inactive | inactive |
| Cc1cc(O)c(C(C)C)cc1Cl | inactive | inactive | inactive | inactive | inactive | inactive | inactive | inactive |  | inactive | inactive | inactive | inactive | inactive | inactive | inactive | inactive | inactive | inactive | inactive |
| CCOc1ccc2nc3cc(N)ccc3c(N)c2c1 | 7.08 µM (active) | 10 µM (active) | 6.31 µM (active) | 5.01 µM (active) | 5.01 µM (active) | 9.53 µM (active) | 15.1 µM (active) | 12 µM (active) | 16.9 µM (active) |  | 9.53 µM (active) | 7.08 µM (active) | 4.47 µM (active) | 5.01 µM (active) | 10 µM (active) | 8.91 µM (active) | 7.08 µM (active) | 4.47 µM (active) | 3.98 µM (active) |  |
| CCC(C(=O)OCCN(CC)CC)c1ccccc1 (stereo unspecified) | inactive | inactive | inactive | inactive | inactive | inactive | inactive | inactive | inactive | inactive | inactive | inactive | inactive | inactive | inactive | inactive | inactive | inactive | inactive | inactive |
| CCCCCCCCCCCCCCCCOP(=O)([O-])OCC[N+](C)(C)C | inactive | inactive | inactive | inactive | inactive | inactive | inactive | inactive | inactive | inactive | inactive | inactive | inactive | inactive | inactive | inactive | inactive | inactive | inactive | inactive |
| CCN(CC)C(=O)/C(C#N)=C/c1cc(O)c(O)c([N+](=O)[O-])c1 | inactive | inactive | inactive | inactive | inactive | inactive | inactive | inactive | inactive | inactive | inactive |  |  | inactive |  | inactive | inactive | inactive | inactive | inactive |
| COc1cc2c(cc1OC)C(C(C(=O)N(CCc1ccc(OC)c(OC)c1OC)CCc1ccc(OC)c(OC)c1OC)c1ccccc1)=NCC2 (stereo unspecified) | inactive | 3.55 µM (active) | inactive | 10 µM (active) | 10 µM (active) | 13.5 µM (active) | 13.5 µM (active) | 15.1 µM (active) | 6.75 µM (active) | 12 µM (active) | 6.75 µM (active) | 4.47 µM (active) | 2 µM (active) | 6.31 µM (active) | 4.47 µM (active) | 7.08 µM (active) | 5.01 µM (active) | 5.62 µM (active) | 3.55 µM (active) | 9.53 µM (active) |
